Screening data as filed in PubChem BioAssay.
BoNT-A LC inh2: inhibitors of Botulinum neurotoxin A light chain protease; multiplex microsphere protease substrate cleavage, flow cytometry; inhibition, % at 10 µM; 360,000 tested, 0.17% active; note: plate controls were buffer without enzyme for full effect and enzyme alone for no effect
Anthrax LF prot: anthrax lethal factor protease inhibition; multiplex microsphere protease cleavage assay, LF; inhibition, % at 10 µM; 360,000 tested, 0.12% active; note: plate controls were buffer without enzyme for full effect and enzyme alone for no effect
BoNT F protease: blocks Botulinum neurotoxin F light chain protease; 360,000 tested, 0.22% active; AID 588497; inhibition, % at 10 µM; Multiplex microsphere protease cleavage assay, flow cytometry; in the data active = inhibition above about 35%, passing the limit was not always enough; inconclusive = no clear call, values can overlap the other calls; note: plate controls were buffer without enzyme for full effect and enzyme alone for no effect
PfHsp40 yeast: rescue of PfHsp40-mediated yeast toxicity; growth rescue, % at 12.5 µM; AID 504582; 340,000 tested, 0.68% active; S. cerevisiae expressing PfHsp40, growth rescue, ATP luminescence; in the data active = growth rescue above about 28%, passing the limit was not always enough; inconclusive = no clear call, values can overlap the other calls;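 note: yeast W303a lacking pdr1 and pdr3 grown in galactose medium; growth measured after three days at 30 °C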
Bead autofluor: counter-screen for toxin protease inhibitors: compound fluorescence. fluorescence intensity (no concentration beside the values). 360,000 tested, 3.1% active. AID 624483. compound autofluorescence counterscreen, microsphere flow cytometry; active compounds read high; in the data active = fluorescence intensity above about 16000; inconclusive = no clear call, values can overlap the other calls
MazF activator: MazEF (E. coli) toxin RNase activation; P0AE70; 350,000 tested, 0.32% active; FAM/BHQ RNA-DNA oligo cleavage fluorescence, 5 h; activation, % at 20 µM; in the data active = activation above about 50%
Target sequence (P0AE70 whole entry, looked up): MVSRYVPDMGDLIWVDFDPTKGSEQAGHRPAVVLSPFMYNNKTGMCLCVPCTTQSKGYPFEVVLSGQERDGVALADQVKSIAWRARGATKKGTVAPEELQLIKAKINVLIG
Active calls of the source: *; ? = inconclusive; / = no result given; ! = repeats disagree. Sampled rows, rich in hits. Any-hit rate of the full collection: about 4.3%. Cut-off read from the data, not from the text of the source, unless noted: active = inhibition above about 30%; inconclusive = no clear call, values can overlap the other calls; inactive = below that.

SMILES	BoNT-A LC inh2	Anthrax LF prot	BoNT F protease	PfHsp40 yeast	Bead autofluor	MazF activator
Nc1nc(NC(=O)CCC(=O)O)nn1-c1ccccc1	0	0	-1	-1	4360	-22
Cc1nn(CC(=O)c2ccc3c(c2)OCCO3)c(=O)c(C#N)c1C	0	-8	0	-1	3931	-2
O/N=C/c1cccn1-c1ccc(O)cc1	-1	-1	-4	0	23862*	6
Cn1c(=O)c2c(nc(CN3CCN(C(=O)c4ccco4)CC3)n2Cc2ccc(Cl)cc2)n(C)c1=O	4	-5	3	1	18363*	-7
CCC(NC(=S)NCc1ccc(F)cc1)c1ccc(C(C)C)cc1 (stereo unspecified)	3	-3	6	472*	5499	-2
O=C(NC1CCN(C(=O)c2cccc([N+](=O)[O-])c2)CC1)c1ccccc1	-5	8	?	-1	4217	-4
CCc1cccc(C)c1NC(=O)CSc1nnc(C)o1	0	-2	1	-1	5568	3
Cc1ccc(Oc2cnc3ccccc3n2)cc1	?	-4	-2	-1	20600*	-7
Cc1cccc(Oc2nc(-c3ccccn3)nc3ccccc23)c1	-7	-1	?	195*	3509	4
O=C(Nc1cccc2ccccc12)c1cnccn1	2	-9	4	0	2985	6
CCOc1ccc2nc(SCC(=O)N3CCCc4ccccc43)sc2c1	?	-6	2	5	21324*	2
COC(=O)[C@H]1C[C@@H]1[C@H](N)c1ccccc1	-1	2	-10	9	3836	9
Cc1ccc(NC(=O)c2c(C(F)(F)F)nn(C)c2SCc2ccc(Cl)cc2)cc1C	-4	-1	-11	1	18135*	-17
COc1ccc(NC(=O)N2CCN(C(=O)C3CCCO3)CC2)cc1 (stereo unspecified)	2	-2	-10	2	5576	9
CCC(Sc1ncccc1C(=O)OC(C)C)C(=O)N1CCOCC1 (stereo unspecified)	?	-10	-2	0	22945*	8
CCOC(=O)C(Cc1ccccc1)c1ccnc2nc(N)nn12 (stereo unspecified)	0	0	-2	0	4530	7
C=CCn1c(O)c(C(C)=Nc2ccc(N(CC)CC)cc2)c(=O)[nH]c1=O	-1	-6	-5	-1	6132	13
CCOC(=O)c1c(C)[nH]c(C)c1S(=O)(=O)NC1CCN(C(=O)OCC)CC1	-4	-2	-4	0	6354	10
Cc1c(C=NNC(=O)c2ccc(Br)cc2)c2ccccn2c1C(=O)c1ccncc1	/	/	/	1	/	59*
c1ccc(-c2c(-c3ccccc3)n(Cc3ccco3)c3ncnc(NCCCn4ccnc4)c23)cc1	-2	-8	-15	148*	2893	2
CCC(C(=O)OC)n1cnc2c(nnn2-c2ccc(OC)cc2)c1=O (stereo unspecified)	0	-2	5	-1	10840	1
CCc1sc(NS(C)(=O)=O)nc1-c1ccccc1	-1	-4	-3	0	23262*	9
O=[N+]([O-])c1ccc(/C=C/c2ccc3ccccc3n2)cc1	-1	-4	-5	0	4172	-1
O=C(O)CCC(=O)CCC(=O)c1ccccc1	?	-2	-3	0	23543*	14
O=C(CCc1nc(-c2ccccc2)no1)NC1CCCCC1	4	-5	4	1	21669*	-3
SMILES	BoNT-A LC inh2	Anthrax LF prot	BoNT F protease	PfHsp40 yeast	Bead autofluor	MazF activator
Cc1csc(NC(=O)c2ccc(Br)s2)n1	0	-2	-3	1	5758	3
CN(C)S(=O)(=O)c1ccc2c(c1)nc(CCC(=O)NCc1ccc(Cl)cc1)n2C	-2	-4	-7	45*	3624	-18
COc1cc(C(=O)N(Cc2ccc(F)cc2)C2CCS(=O)(=O)C2)cc(OC)c1OC (stereo unspecified)	-2	2	-2	-1	17106*	5
O=C(CNCc1ccccn1)Nc1cc(S(=O)(=O)N2CCCCC2)ccc1Cl	-3	-1	-4	-1	4461	-8
COc1cc(OC)cc(C(=O)N[C@H](C(=O)OCC(=O)c2ccc3c(c2)NC(=O)CO3)C(C)C)c1	0	1	-6	0	8766	-6
COc1ccc(C(=O)Nc2nc(C)c(C(C)=O)s2)cc1S(=O)(=O)N1CCOCC1	/	/	/	0	/	69*
